# Most compounds without a hit are left out; they make up all but 2.2% or so of the library.
# aSyn yeast inh – qHTS of alpha-syn Inhibitors; Yeast expressing alpha-synuclein, growth rescue, BacTiter-Glo, 24 h; Potency, µM (top dose mostly 46.1 µM), inactives show at the highest dose growth rescue (activation), most hits filed as activators; 370,000 tested, 0.14% active; AID 652106, 2013; note: % of control where 0% means no effect; nearly all actives have a fitted effect of over 65% in size
#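 Screening used galactose-induced yeast with toxic alpha-synuclein levels, exposed to compound for 24 hr at 30 deg C. Cell growth, read with BacTiter-Glo luminescence, gave the measured signal.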
# TDP43 rescue – qHTS of TDP-43 Inhibitors. TDP-43 expressing yeast growth rescue, BacTiter-Glo, 24 h. Potency, µM (highest dose often 46.1 µM), for inactives: at the highest dose growth rescue (activation), actives largely listed as activators. 410,000 tested, 1.8% active. AID 652104, 2013; note: % of control where 0% means no effect; nearly all actives have a fitted effect of over 50% in size
#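 Yeast cells expressing TDP-43 under galactose induction are exposed to compounds for 24 hr at 30 deg C. BacTiter-Glo luminescence measures growth, so protective compounds score as activators.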
# FUS suppressor – qHTS for Suppressors of FUS Proteinopathy: Primary screen using FUS-linked yeast assay | S. cerevisiae FUS-expressing, growth rescue, OD600, 24 h | Potency, µM (series often up to 76.6 µM), hits mostly activators | 390,000 tested, 0.24% active | AID 1347120, 2019;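 note: plate controls were DMSO vehicle for no effect and reference control for full effect; nearly all actives have a fitted effect of over 55% in size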
#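 Yeast FUS proteinopathy model; galactose-induced FUS (2%), starting OD 0.005. Cpds in dilution series, 24hr, 30C, 99% humidity. Abs 600 nm growth. Pos ctrl CP55940 (top 92uM final); neg ctrl DMSO.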
# Abeta yeast res – qHTS for compounds that reverse cellular toxicity of Amyloid beta (A-beta) peptide in yeast: Primary Screen | yeast expressing A-beta42, growth rescue, OD600, 48 h; response scale: 0% DMSO, 100% iron-clioquinol control | Potency, µM (titrated, usually from 46.1 µM), hits mostly activators | 410,000 tested, 0.063% active | AID 1347071, 2019; note: nearly all actives have a fitted effect of over 55% in size
#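 Yeast growth medium received pinned compounds, then yeast cells expressing toxic A-beta were added; plates incubated at 30 C for 48 hr. Growth read as absorbance at 600 nm, normalized to DMSO and equimolar FeCl3 plus clioquinol controls.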
# Mito fusion act – qHTS Assay for Small Molecule Inhibitors of Mitochondrial Division or Activators of Mitochondrial Fusion; S. cerevisiae fusion-defective mutant growth rescue, CellTiterGlo 48 h; Potency, µM (titrated, usually from 46.1 µM), for inactives: top-dose growth rescue (activation), hits mostly activators; 320,000 tested, 0.23% active; AID 485298, 2010; note: % of control where 0% means no effect; nearly all actives have a fitted effect of over 45% in size
#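 Read-out: ATP-based luminescence (CellTiterGlo, 10 min ambient) reporting growth of fusion-defective ts yeast after 48 hours at 37C on glycerol/ethanol YPEG medium in the presence of compound.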
# The depositor's hits bear a star; i = inactive; ? = inconclusive; nt = no result given; [ ] = dose if it differs, or a comment. Calls come from the whole dose curve; as a rule, active = well fitted curve in the direction sought with a large enough effect; inconclusive = small, poorly fitted or top-dose-only effect, or another doubt; inactive = no such curve, though single readings can be large; an effect the other way counts as inactive or inconclusive. Potency is the fitted concentration of half-maximal effect.
SMILES,aSyn yeast inh,TDP43 rescue,FUS suppressor,Abeta yeast res,Mito fusion act
CCOC(=O)c1c(C)oc2ccc(N(C(=O)c3ccncc3)S(=O)(=O)c3ccc(F)cc3C)cc12,nt,25.6%,?,i,nt
COC(=O)C1CN(Cc2ccccc2)CCS(=O)(=O)N1Cc1ccccc1 (stereo not drawn),nt,nt,i,nt,nt
Cc1ccc2onc(CC(=O)N3CCN(c4cccc(Cl)c4)CC3)c2c1,nt,20µM*,?,i,nt
COc1ccc(C2=CC(c3cc(Br)ccc3F)n3c(nc4ccccc43)N2)cc1 (stereo not drawn),nt,?,i,i,nt
CN1/C(=C/C(=O)COC(=O)C2COc3ccccc3O2)C(C)(C)c2ccccc21 (stereo not drawn),1.6%,31.6µM*,i,i,nt
CC12CCC(C(=O)N(CSC(=S)N/N=C\c3ccccc3O)C1=O)C2(C)C (stereo not drawn),?,25.1µM*,i,?,-12.5%
CCCCCCOc1ccc(C(=O)O)cc1C#N,-17.2%,22.4µM*,nt,i,?
O=C(COC(=O)c1ccc(-c2ccc([N+](=O)[O-])cc2)o1)NC(=O)NC1CCCCC1,8.5%,13.0%,nt,?,13.0%
O=C(OCn1ncc(Cl)c(Cl)c1=O)c1ccccc1Cl,11.3%,5.62µM*,i,i,-17.9%
Cc1ccc(-c2nc3cnccn3c2Nc2ccc3c(c2)OCO3)cc1,4.6%,?,i,i,-6.0%
O=[N+]([O-])c1nn(-c2ccccc2)n(O)c1=NC1CCN(Cc2ccccc2)CC1,-3.9%,4.4%,i,i,-1.2%
O=S(=O)(c1ccc(Br)cc1)N1CCOCC1,5.6%,nt,nt,nt,nt
CCOC(=O)C1CCCN(C(=S)Nc2ccc(Nc3ccccc3)cc2)C1 (stereo not drawn),?,22.4µM*,?,?,3.2%
Nc1cccc[n+]1C(c1ccnc2ccccc12)[n+]1ccccc1N,4.3%,nt,nt,nt,nt
Cc1nn(CC(=O)N2CCN(c3cccc(Cl)c3)CC2)c(=O)c2c1sc1ccccc12,nt,-0.1%,i,i,nt
O=C(OCn1ncc(Cl)c(Cl)c1=O)c1ccc(F)cc1,nt,nt,nt,nt,-21.8%
Cc1ccc2nc(NC(=O)c3ccc(S(=O)(=O)N4CCC(C)CC4)cc3)sc2c1,-7.7%,4.1%,i,i,nt
COc1ccc(C(=O)c2ccccc2)cc1Br,2.9%,12.6µM*,i,i,1.2%
COc1ccc(NC(=O)C2CCCN2S(=O)(=O)c2cccc3cccnc23)c(OC)c1 (stereo not drawn),-0.3%,2.51µM*,i,i,-29.8%
Cc1ccc(CNC(=O)CSc2c3c(nc4cc(Cl)ccc24)CCCC3)o1,-12.7%,15.8µM*,?,i,-0.8%
O=C(NCc1ccccc1)C1Cc2c(-c3ccc(Cl)cc3)ccnc2O1 (stereo not drawn),?,20µM*,i,i,nt
CC(C)C(=O)Nc1cc(C(F)(F)F)ccc1N1CCOCC1,4.1%,6.4%,i,i,5.1%
C(=C\c1ccnc2ccccc12)/c1ccc(N2CCN(c3ccc(/C=C/c4ccnc5ccccc45)cc3)CC2)cc1,-10.9%,nt,nt,nt,nt
Cc1c(C2(O)CCCCC2)[nH]c2ccc(C(F)(F)F)cc12,-61.8%,3.55µM*,i,i,nt
O=C(Nc1ccccc1)C1Cc2c(-c3ccco3)ccnc2O1 (stereo not drawn),?,25.1µM*,i,i,nt
SMILES,aSyn yeast inh,TDP43 rescue,FUS suppressor,Abeta yeast res,Mito fusion act
CNCCc1cnc(CCC(c2ccccc2)c2ccccc2)[nH]1,9.0%,nt,nt,nt,?
CC1Cc2cc(S(=O)(=O)N3CCCCC3)ccc2N1C(=O)C1CCC1 (stereo not drawn),-1.0%,?,i,nt,2.9%
Cc1nc(C)c(-c2ccc(SCc3ccc(Cl)cc3)nn2)s1,14.2%,?,?,i,?
COc1ccc(NC(=O)NCc2cccn2C)c(OC)c1,-2.2%,-3.3%,28.2µM*,i,-4.2%
O=C(C1CCN(S(=O)(=O)Cc2ccccc2)CC1)N1CCN(c2ccc(F)cc2)CC1,nt,22.4µM*,i,i,nt
COCCNC(=O)/C(C#N)=C/c1ccccc1Br,-3.1%,22.4µM*,i,i,4.0%
COc1ccccc1CNc1nc(Oc2cccc(F)c2)c2sccc2n1,8.0%,35.5µM*,?,i,nt
Cc1cccc(NC(=O)CSCC(=O)N(C)CCOc2ccc(Cl)cc2)c1,-2.0%,12.6µM*,i,i,-2.6%
O=C(CSc1c2c(nc3ccc(Cl)cc13)CCCC2)N1CCN(c2cccc(Cl)c2)CC1,nt,15.8µM*,?,i,nt
O=C(Nc1ccc(Cl)c(Cl)c1)c1cccnc1,-1.3%,17.8µM*,i,i,9.1%
Cc1cc(C)cc(N(CC(=O)NC2CCC(C)CC2)S(=O)(=O)c2ccc(C)c(C)c2)c1 (stereo not drawn),nt,nt,i,nt,nt
Cc1ccc(C(C[N+](=O)[O-])c2c(N)n(C)c(=O)n(C)c2=O)cc1 (stereo not drawn),?,?,i,i,-9.5%
Cc1cc(C)cc(NC(=S)/N=C(\N)Nc2nc(C)c3ccccc3n2)c1,0.2%,15.8µM*,nt,i,24.8%
CCSc1nc(-c2ccc(OC)cc2)ccc1C#N,1.5%,15.8µM*,i,i,6.1%
Cc1cccc(-c2noc(CNC(=O)c3ccc(C)cc3C)n2)c1,nt,2.4%,i,i,nt
CCc1ccc2nc(N3CCN(C(=O)c4ccco4)CC3)sc2c1,nt,14.1µM*,?,i,nt
COc1ccc(/C(O)=C/C(=O)C(=O)NNC(=O)c2ccccc2)cc1,19.3%,-49.1%,i,i,-10.4%
O=S(=O)(N=C(NS(=O)(=O)c1ccc(Cl)cc1)c1ccccc1)c1ccc(Cl)cc1,-1.6%,11.2µM*,i,i,nt
O=C(N/N=C/c1ccncc1)c1ccccc1OCc1ccc(Br)cc1,25.7%,31.6µM*,i,i,?
CC(=O)N1CCc2c(sc3c2c(=O)n(Cc2ccccc2)c(=O)n3Cc2cccc(Cl)c2)C1,nt,7.8%,i,i,nt
Cc1cc(C)cc(Nc2ncnc3c2nc2n3CCCC2)c1,nt,15.2%,i,i,nt
CCn1c(=O)c(-c2cc(=O)[nH][nH]2)c(O)c2ccccc21,-1.3%,-4.4%,31.6µM*,i,-7.9%
C=C(C)Cn1c(=O)c2c(nc3n2CCN3c2ccc(F)cc2)n(C)c1=O,nt,15.1%,i,i,nt
COc1ccc2c(c1)c(=O)oc1cc(OCC(=O)NC3CCCCC3)ccc12,0.2%,15.8µM*,i,?,-22.2%
c1ccc(-c2cnc(-c3ccccn3)nn2)cc1,24.6%,22.4µM*,i,i,nt
CN(C)c1ccc(C2CCc3ccccc3N2C(=O)c2ccccc2)cc1 (stereo not drawn),-8.2%,nt,nt,nt,nt
Cc1occc1C(=O)N1CCN(c2ccc(Cl)cc2)CC1,7.1%,10µM*,i,i,4.0%
